According to PubChem BioAssay AID2551 (National Center for Advancing Translational Sciences (NCATS), 2010):
Among all 310,000 compounds or so, about 17,000 (5.5%) were called active. Roughly 11% stayed inconclusive and do not appear here. This excerpt belongs to a sample that is enriched for actives. A number with no mark means an inactive call. Calls come from the whole dose curve; as a rule, active = well fitted inhibition curve with a large enough effect; inconclusive = small, poorly fitted or top-dose-only effect, or effect the other way; inactive = no such curve, though single readings can be large or run the other way.

target: Nuclear receptor ROR-gamma (Mus musculus) (UniProt P51450); test: qHTS for inhibitors of ROR gamma transcriptional activity; details: Drosophila S2 Gal4-RORgamma UAS-luciferase reporter, 20 h; series mostly up to 53.6 µM; activity change, negative = inhibition: at the top concentration; note: nearly all actives have a fitted effect of over 60% in size
Method in brief: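 A Gal4/UAS one-hybrid system in insect cells: metallothionein-promoter Gal4–ROR gamma fusion plus Photinus luciferase reporter. Copper sulfate 700 uM final, 20 hr ambient incubation, luminescent detection after 10 min with reagent.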
% is set by controls: 0 for no effect and ±100 for the full control effect; potency is the fitted concentration of half-maximal effect.

Nuclear receptor ROR-gamma (Mus musculus), sequence (P51450 whole entry, looked up, the tested form may be a part): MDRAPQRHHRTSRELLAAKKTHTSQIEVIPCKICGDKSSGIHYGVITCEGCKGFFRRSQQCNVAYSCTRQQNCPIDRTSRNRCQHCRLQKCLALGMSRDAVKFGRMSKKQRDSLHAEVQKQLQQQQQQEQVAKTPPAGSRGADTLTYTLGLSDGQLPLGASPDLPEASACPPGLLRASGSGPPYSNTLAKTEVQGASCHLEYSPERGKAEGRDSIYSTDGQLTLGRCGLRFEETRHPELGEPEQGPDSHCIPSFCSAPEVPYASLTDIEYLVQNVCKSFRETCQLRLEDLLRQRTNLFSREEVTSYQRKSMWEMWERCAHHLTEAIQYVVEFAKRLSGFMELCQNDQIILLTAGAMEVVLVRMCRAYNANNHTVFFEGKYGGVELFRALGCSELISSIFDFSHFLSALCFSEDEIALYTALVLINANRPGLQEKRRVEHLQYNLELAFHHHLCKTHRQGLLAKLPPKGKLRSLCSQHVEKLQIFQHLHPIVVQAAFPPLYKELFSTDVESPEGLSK

Structure (SMILES) | activity change, negative = inhibition | Potency
O=C(/C=C/c1ccccc1[N+](=O)[O-])NCC1CCCO1 (centres undefined) | 16.2% [at 10 µM] | 
Cc1ccc(C(=O)N(CC(=O)NC2CCCC2)c2ccc(F)cc2)s1 | -5.56% | 
Cc1ccc(CN2CCNC(=O)C2CC(=O)NCc2csc(C(C)C)n2)cc1 (centres undefined) | -11.2% | 
O=C(NCc1cccc(C(F)(F)F)c1)c1cccc(S(=O)(=O)N2CCN(Cc3ccccc3)CC2)c1 | 5.22% | 
CCn1ccnc1CN(C)C(=O)c1cc(COc2ccc(Cl)cc2OC)on1 | 30% | 
OC1CSc2nc3ccccc3n2C1 (centres undefined) | 2.37% | 
CC(=O)Nc1cccc([N+](=O)[O-])c1 | -1.22% | 
CC1=C/C(=N\S(=O)(=O)c2ccccc2)C(C(C)C)=CC1=O | -9.35% | 
Cc1cccc(/C(N)=N/OC(=O)c2ccccc2Cl)c1 |  | 0.251 µM (active)
CC(C)OCCCNC(=O)c1cc(Sc2ccc(F)cc2)nc2ccccc12 | -7.09% | 
CCc1nnc(NC(=O)c2nc3nccc(C)n3n2)s1 | -5.51% | 
Cc1cc(NS(=O)(=O)c2ccc(NC(=O)c3cccnc3)cc2)nc(C)n1 | -34% | 
COc1ccc(C(=O)Nc2ccc(C(=O)NCC3CCCO3)cc2)c(OC)c1OC (centres undefined) | -19.2% | 
Cc1ccccc1NC(=S)NC(=O)Cc1ccc(Cl)cc1 |  | 7.94 µM (active)
C=CCNC(=O)CSc1nc2scc(-c3ccco3)c2c(=O)n1CC=C | 2.33% | 
CCOC(=O)C1=C(NC(=S)NC(=O)c2ccccc2)c2ccccc2CC1(C)C |  | 4.47 µM (active)
CN1CCN(Cc2nc3cc(NC(=O)COc4ccc([N+](=O)[O-])cc4)ccc3n2C)CC1 | -7.74% | 
COCCN(CCOC)C(=S)Nc1ccccc1Cl | -20.1% | 
NC(=O)c1cc(S(=O)(=O)N2CCCC2)ccc1OCc1ccc(F)cc1 | 13.3% | 
CC1CCCC(C)N1CCCNC(=O)c1cc2c(=O)n(C)c3ccccc3c2n1C (centres undefined) | 2.79% | 
Cc1ccnc2nc(C(=O)OCC(=O)N(CC(C)C)CC(C)C)nn12 | 25.7% | 
C=C1C(=CC=C2CCC[C@@]3(C)[C@@H]2CC[C@H]3[C@H](C)CCCC(C)C)C[C@@H](O)C[C@@H]1O |  | 12.6 µM (active)
COc1ccc(C(=O)Nc2c(N)nc(SCC(=O)Nc3ccc(C(C)=O)cc3)[nH]c2=O)cc1 | -19.8% | 

Structure (SMILES) | activity change, negative = inhibition | Potency
COCCN1C(=O)C(=O)/C(=C(/O)c2ccc(S(=O)(=O)N3CCOCC3)cc2)C1c1ccc(OC)c(OC)c1 (centres undefined) | 1.24% | 
CCOC(=O)Nc1sc(C(=O)N(C)C)c(C)c1C(=O)OCC | 18.3% | 
COc1ccc(C(=O)NC(=S)NNC(=O)CCc2ccccc2)cc1 |  | 4.47 µM (active)
OC(COc1ccc(F)cc1Cl)CN1CCc2ccccc2C1 (centres undefined) | 0.765% | 
Cc1ccc(NC(=S)Nc2ccc(F)cc2)cc1 |  | 11.2 µM (active)
O=C(Cc1ccc(Br)cc1)N1CCN(c2ccccn2)CC1 | 18.4% | 
CN(C)S(=O)(=O)c1cccc(NC(=S)N/N=C/C(=O)c2ccccc2)c1 | 21.3% | 
CCN(CC)c1ccc(/C=N/NC(=O)c2cnccn2)c(O)c1 |  | 1.58 µM (active)
S=C(NCCc1ccccc1)Nc1ccccc1 |  | 3.16 µM (active)
CCC(C)NCC(=O)Nc1ccc([N+](=O)[O-])cc1C(=O)Nc1ccccc1F (centres undefined) | -9.45% | 
O=C(Nc1ccncc1)Nc1ccc(F)cc1 | -6.05% | 
CCC(=O)/C(=C(/O)c1ccccc1)c1nc2ccccc2[nH]1 |  | 6.31 µM (active)
CCCc1nn2c(=O)cc(CSCC(=O)Nc3cccc(C)c3)nc2s1 | -2.84% | 
Cc1nc(-c2ccc(Cl)cc2)sc1C(=O)CBr |  | 5.01 µM (active)
COc1ccc(S(=O)(=O)n2nc(C)c(S(=O)(=O)N3CCOCC3)c2C)cc1 | -14.8% | 
COc1ccc(Cl)cc1C(=O)NNC(=S)NC(=O)/C=C/c1ccco1 |  | 3.98 µM (active)
CC(C)n1c(C(O)c2ccccc2)nc2ccccc21 (centres undefined) | -20.2% | 
CC(CCc1ccccc1)NC(=O)c1cnc(Cl)c(Cl)c1 (centres undefined) | 10.2% | 
Cc1ccc(S(=O)(=O)NCc2ccc(C(=O)NC3CCC(C)CC3)cc2)cc1 (centres undefined) | -6.33% | 
C=CCOc1ccccc1/C=N/NC(=O)Cc1ccccc1 | -31.9% | 
Cc1ccc(OCCCC(=O)Nc2ccc(N3CCOCC3)cc2)cc1 | -7.03% | 
COc1ccc(/C=C/C(=O)NC(=S)NN2CCCCC2c2cccnc2)cc1 (centres undefined) |  | 7.08 µM (active)
Cc1ccc(C)c(-n2ccnc2SCC(N)=O)c1 | 10.4% | 

Structure (SMILES) | activity change, negative = inhibition | Potency
CC(Sc1nnc(CNC(=O)c2ccccc2F)n1C)C(=O)Nc1nccs1 (centres undefined) | 44.3% | 
Cc1ccc(Cn2c(=N)c(S(=O)(=O)c3ccc(C)cc3)cc3c(=O)n4ccccc4nc32)cc1 | -23.8% | 
O=C(c1ccccc1F)N1CCN(S(=O)(=O)c2ccc(Br)cc2)CC1 | -0.802% | 
CN(C)c1ccc(S(=O)(=O)NCC(=O)NCC2CCCCC2)cc1[N+](=O)[O-] | -1.36% | 
O=C(CCc1ccccc1)Nc1ccnn1C1CCN(Cc2ccc(OCCO)cc2)CC1 | -4.43% | 
C/C(=C\C(=O)c1ccc(Br)cc1)N1CCCCC1 | -18.8% | 
O=C(COc1ccc([N+](=O)[O-])cc1)Nc1cccc(C(=O)Nc2ccccc2C(=O)O)c1 | 5.24% | 
Cc1ccc(S(=O)(=O)CC(=O)Nc2nnc(C)s2)cc1 | 6.36% | 
CCOc1ncccc1C(=O)OCc1cn2cc(Cl)ccc2n1 | 21.2% | 
Cc1c(OC(C)C(=O)NCC2CCC(C(=O)O)CC2)ccc2c1oc(=O)c1ccccc12 (centres undefined) | 13.2% | 
CCOc1ccc(NC(=S)N2CCC(NC(=O)c3ccccc3)CC2)cc1 | 0.515% | 
CC(C)CC(=O)Nc1ccc(Cc2ccncc2)cc1 | 9.55% | 
O=C(CN1C(=O)C2C3CCC(C3)C2C1=O)Oc1ccc2ccccc2c1 (centres undefined) | -7.76% | 
COc1ccccc1NC(=O)CSc1nnc(CNC(=O)c2ccccc2F)o1 | -11.2% | 
Cc1c(Cl)cccc1NC(=O)CCC(=O)N/N=C/c1ccco1 | 4.27% | 
COc1ccc(N(CC(=O)Nc2cc(OC)ccc2OC)S(=O)(=O)c2c(C)noc2C)cc1 | -1.57% | 
Cc1noc(C)c1/C=N/Nc1ccc2ccccc2n1 | 18.6% | 
Clc1ccc(-c2cc(-c3ccccn3)on2)c(Cl)c1 |  | 3.98 µM (active)
COc1cc(C(=O)NCc2ccncc2)cc(Br)c1OCc1ccccc1 | 18.5% | 
O=C(Nc1nc(-c2ccc(-c3ccccc3)cc2)cs1)c1cnccn1 |  | 1.12 µM (active)
O=C(O)c1ccc2c(=O)n3c(nc2c1)/C(=C/c1ccc(OC(F)F)cc1OC(F)F)CC3 | 2.65% | 
Cc1ccn(CC(=O)N2N=C(C(F)F)CC2(O)C(F)F)n1 (centres undefined) | -2.3% | 
O=C(CCC1CCN(C(=O)c2cccc(Cl)c2F)CC1)Nc1ccccc1 | 2.14% | 
